Screens (PubChem BioAssay)
mHTT-CaM PPI inh: mutant huntingtin-calmodulin interaction inhibitors – biochemical, AlphaScreen, primary screen. P42858. AlphaScreen His-mHTT/GST-CaM binding, luminescence. inhibition, % at 15 µM. 190,000 compounds, 3.6% hits. AID 1671202, 2021;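 also: 0% = both proteins with DMSO and 100% = one protein alone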
Pf apPOL inh: Pf-apPOL inhibitors, biochemical, fluorescence; Plasmodium falciparum apicoplast DNA polymerase (apPOL); Recombinant Pf-apPOL, molecular beacon fluorescence, 1.5 h; inhibition, % at 10 µM; 210,000 compounds, 0.25% hits
* marks the source's active call; other numbers are inactive results; nt = no result shown; + = active, no number; ! = repeats disagree. Only a selection was taken, and hits are over-represented in it overall. Rule as the data show it: active = inhibition above about 50%; inactive = the rest.

SMILES	mHTT-CaM PPI inh	Pf apPOL inh
O=C(Cn1cccc1)N1CCC(c2nnc(-c3ccco3)s2)CC1	-8.2	21.1
Nc1c(C(=O)O)sc2nc3c(cc12)CCCC3	-3.5	nt
Cc1cc(C(=O)N(CCN(C)C)c2nc3c(Cl)cccc3s2)no1	-15.5	0.9
Cc1ccc2nc3c(N)c(Cl)cc4c3c(c2c1)-c1ccccc1C4=O	61.0*	-3.0
Cc1cccc2c1N(CC(=O)NCc1ccc3c(c1)OCO3)C(=O)C1CCCN1C2=O (stereo unspecified)	-2.9	-4.9
COc1ccc(CN(CCC2(Cc3ccccc3)CCOC(C)(C)C2)C(C)=O)cc1 (stereo unspecified)	11.8	2.3
CC(=O)Nc1ccc(O)c(C(=O)O)c1	nt	-4.5
COc1cc(Br)c(Br)cc1N	-10.6	nt
CC(C)(CO)NCC(O)Cn1c2ccc(Cl)cc2c2cc(Cl)ccc21 (stereo unspecified)	96.7*	0.0
CCc1ccc(C2C(C#N)=C(SCC(=O)c3ccc([N+](=O)[O-])cc3)NC(C)=C2C(C)=O)cc1 (stereo unspecified)	59.7*	1.9
CCC(C)NC(=O)C1CCN(c2cnn(Cc3ccccc3)c(=O)c2)CC1 (stereo unspecified)	-3.8	-7.1
COCC(=O)N1CCCC2(C1)Nc1ccccc1NC2=NC1CCCC1 (stereo unspecified)	38.3	-2.9
Cc1ccccc1C1CCC2(CC1)CCN(CC[C@@H](O)c1ccccc1)C2=O (stereo partly specified)	53.3*	-8.6
Cn1cc2c3c(cccc31)CN(C(=O)c1cccc(Cl)c1)CC2	72.9*	-7.5
N/C(=N\N=C(/N)c1ccccn1)c1ccccn1	+	-1.3
O=C(/C=C/c1ccc2c(c1)OCO2)Nc1c2c(nn1-c1ccc([N+](=O)[O-])cc1)CSC2	37.0	-1.6
CCCNC(=O)c1cccc(N2CCNC(c3ccccc3)C2)n1 (stereo unspecified)	-2.4	-9.4
O=C1C(=O)N(CN2CCCCCC2)c2ccccc21	77.0*	-3.5
O=C(COc1ccccc1[N+](=O)[O-])Nc1ccccc1C(F)(F)F	1.0	3.0
O=C(Nc1nnc(-c2ccco2)o1)c1ccc([N+](=O)[O-])cc1	-9.1	-0.3
COc1cc(N2Cc3ccccc3C2)ccc1/C=C(\C#N)C(=O)NCc1ccco1	18.0	-2.4
O=C(Nc1nnc(-c2ccno2)o1)c1cccs1	81.5*	30.5
O=[N+]([O-])c1ccc(Sc2cccs2)c([N+](=O)[O-])c1	64.4*	nt
COc1ccc(NS(C)(=O)=O)cc1	-11.9	5.3
COc1cccc(CNC(=O)C2(C)CCCN(C(=O)Cc3cccc(OC)c3)C2)c1 (stereo unspecified)	-1.4	-0.8
SMILES	mHTT-CaM PPI inh	Pf apPOL inh
CN(C)c1ccc(C(=O)N2CCC(CCOc3ccccc3F)CC2)cc1	88.0*	-5.5
O=C(CSc1nnc2c(n1)[nH]c1ccccc12)Nc1ccccc1	5.0	33.8
Nc1c(Br)c(Br)c(N)c2c1C(=O)c1ccccc1C2=O	27.0	-1.8
Cc1cc(-c2nnc(NC(=O)c3ccc4c(c3)OCCO4)o2)c(C)o1	1.9	-6.3
CCOc1ccc(/C=C2/C(=O)ON=C2C)cc1Br	48.0	-0.1
Cc1cc(N2C(=O)c3ccccc3C2=O)nc(=O)[nH]1	-4.0	-2.7
O=C(NC1CCCCC1)c1cccc(C2CCCN(C(=O)Nc3ccccc3)C2)c1 (stereo unspecified)	5.2	0.9
Cc1cccc(N2C(N)=C(C#N)C(c3cc(Br)cs3)C3=C2CCCC3=O)c1 (stereo unspecified)	51.0*	80.2*
COc1ccc(-n2nc3c(c2NC(C)=O)CSC3)cc1	20.0	-3.2
CC(=O)OC[C@H](NC(=O)[C@H](Cc1c[nH]c2ccccc12)NC(=O)OC(C)(C)C)[C@@H]1O[C@H](n2cc(F)c(=O)[nH]c2=O)[C@@H](OC(C)=O)[C@H]1OC(C)=O	6.7	1.0
COc1cccc(NC(=O)c2cc3c(n2C)CCN(Cc2ccc(F)cc2)C3)c1	25.9	-5.6
Cc1ccc(C2=CC(c3cccc(F)c3)n3ncnc3N2)cc1 (stereo unspecified)	2.0	-5.7
COc1ccc(N=c2scc(-c3ccc(OC)cc3)n2CCN2CCOCC2)cc1	36.0	3.1
CC(=O)[C@]1(O)Cc2c(O)c3c(c(O)c2[C@@H](O[C@H]2C[C@H](N)[C@H](O)[C@H](C)O2)C1)C(=O)c1ccccc1C3=O	nt	50.2*
Cc1ccnc(NC(c2ccc(F)cc2)c2ccc3cccnc3c2O)c1 (stereo unspecified)	98.0*	1.7
CCc1cc(-c2[nH]ncc2-c2ccc(F)cc2)c(O)cc1OC	74.0*	9.1
O=C(Nc1c2c(nn1-c1ccc(F)cc1)CSC2)c1ccc(Cl)c([N+](=O)[O-])c1	6.0	-7.3
Cc1ccc(C2C(C#N)=C(N)Oc3cc(O)ccc32)cc1 (stereo unspecified)	9.9	-5.9
CN1CCN(C2=NC(=O)/C(=C/c3ccccc3)S2)CC1	2.0	-7.3
Cc1ccc(-c2cc(O)cc3sc(=O)oc23)cc1Cl	53.0*	-4.9
CCCCN1COc2ccc3c4c(oc3c2C1)C(=O)c1ccccc1C4=O	69.6*	10.9
CCCCOc1ccc(CN2CCCC2c2cc(C)no2)cc1 (stereo unspecified)	-7.2	0.3
CCOc1ccccc1C(=O)Nc1ccc([N+](=O)[O-])cc1Cl	-3.6	2.7
OC(CNCCc1ccccc1)Cn1c2ccc(Br)cc2c2cc(Br)ccc21 (stereo unspecified)	100.2*	nt
COc1ccc(/C=C(\C#N)c2nn(CCO)c(N)c2C#N)c(OC)c1	-1.1	-1.2
SMILES	mHTT-CaM PPI inh	Pf apPOL inh
CCC1CN2C=NC(N3CCN(C(=O)Cc4ccccc4)CC3)=CC2=N1 (stereo unspecified)	6.0	1.0
O=C1CC(C(=O)Nc2ccc(Cl)cc2Cl)C2(CCCCC2)O1 (stereo unspecified)	1.0	8.0
O=C(CCCCC(=O)NCCC1=CCCCC1)NCCC1=CCCCC1	-6.3	nt
COc1cc(/C=C/C(=O)Nc2ccc3nc(N4CCN(C)CC4)cc(C)c3c2)cc(OC)c1OC	21.0	-3.9
COc1cccc(CNC(=O)c2ccc3c(c2)nc2n3CCCCC2)c1	4.2	-4.3
O=C(NCCCOc1cccc2cccnc12)c1ccc2c(c1)OCO2	6.7	-3.5
Cc1nc(C)c(Cc2ccc(Cl)cc2)c(N2CCN(C(=O)C3CC3)CC2)n1	13.1	-4.1
O=C(/C=C/c1ccc(-c2ccccc2[N+](=O)[O-])o1)c1ccco1	70.9*	-4.5
O=C1Nc2ccccc2/C1=C\c1c(Cl)cccc1Cl	49.0	1.5
N#CC1=C(N)OC2=C(CC/C2=C\c2ccccc2)C1c1ccccc1 (stereo unspecified)	90.0*	-0.1
O=C(Nc1cccc(Cl)c1)c1cc(S(=O)(=O)N2CCCCCC2)ccc1F	-15.0	-6.0
COc1cc(OC)c(OC)cc1C=C1Oc2cc(OC(=O)C(C)C)ccc2C1=O	-1.5	-11.9
Cc1ccccc1C1CC(c2ccc(Br)cc2)Nc2nc(N)nn21 (stereo unspecified)	71.3*	0.1
CC1(C)c2ccccc2N(CC(N)=O)C12C=Cc1cc([N+](=O)[O-])ccc1O2 (stereo unspecified)	85.0*	4.1
CC1C(C#N)=C(N)SC(N)=C1C#N	98.5*	-3.1
CCCC(=O)NC(c1ccc(Cl)cc1Cl)c1cc([N+](=O)[O-])c2cccnc2c1O (stereo unspecified)	99.0*	-2.9
C=C(C)COc1ccc2cc(-c3cc(OC)ccc3OC)c(=O)oc2c1	-6.7	-4.2
Cc1cc(F)ccc1N1C(=O)CCC1(C)C(=O)NCCCOC(C)C (stereo unspecified)	-7.0	0.9
O=C(NCC1OCCc2ccccc21)c1ccc(Cl)cc1Cl (stereo unspecified)	-8.0	-5.1
O=C1c2ccccc2C(=O)N1n1cnnc1	-8.2	-2.3
O=C1/C(=C/c2cccnc2)CN(Cc2ccccc2)C/C1=C\c1cccnc1	14.0	-5.7
OCCNCCOc1ccc(Br)cc1	-2.8	-4.7
COc1ccc(NC(=O)C2CCN(c3cccc(C)c3C)C2=O)cc1 (stereo unspecified)	3.0	-2.0
